Assay results published in PubChem BioAssay (NCATS).
Results filed as inconclusive are left out. Active and inactive are the calls of the source. Calls follow the shape of the full dose curve.

Biological target: Peroxisome proliferator-activated receptor delta (Homo sapiens) (UniProt Q03181)
Test: qHTS assay for small molecule agonists of peroxisome proliferator-activated receptor delta signaling (AID 588534)
Details: HEK293T PPARdelta-UAS-bla, beta-lactamase ratio, 18 h; series mostly up to 76.7 µM
Summary of the method: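 Agonist-mode qHTS; reporter cells, 5 hrs 37 C pre-incubation; compound titration, 18 hrs 37 C; CCF4 dye, 2 hrs RT; fluorescence read. EC50/efficacy via Hill fit.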

Chain of Peroxisome proliferator-activated receptor delta (Homo sapiens) (Q03181 whole entry, looked up): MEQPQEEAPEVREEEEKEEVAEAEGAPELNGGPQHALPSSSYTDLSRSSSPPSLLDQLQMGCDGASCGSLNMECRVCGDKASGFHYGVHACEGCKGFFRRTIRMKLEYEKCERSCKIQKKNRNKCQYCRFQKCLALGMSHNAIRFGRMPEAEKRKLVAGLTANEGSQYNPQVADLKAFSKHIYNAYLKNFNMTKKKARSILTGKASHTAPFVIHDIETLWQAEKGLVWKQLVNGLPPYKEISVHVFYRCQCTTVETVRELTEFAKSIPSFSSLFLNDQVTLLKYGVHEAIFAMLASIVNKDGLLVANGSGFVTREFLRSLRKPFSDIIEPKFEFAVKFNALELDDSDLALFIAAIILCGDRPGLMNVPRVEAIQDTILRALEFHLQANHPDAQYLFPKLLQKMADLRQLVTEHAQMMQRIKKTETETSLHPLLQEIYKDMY

Row | Compound | outcome
1 | Clc1nc(Cl)c(Cl)c(Cl)c1Cl | inactive
2 | O=C(O)/C=C/c1ccc(/C=C/C(=O)O)cc1 | inactive
3 | O=Cc1ccc(Cl)c(Cl)c1 | inactive
4 | CCCCC(CC)CN (stereo not given) | inactive
5 | O=C(O)c1cc(Cl)cc(Cl)c1 | inactive
6 | N[C@@H]1[C@@H](O)[C@H](O)[C@@H](CO)O[C@H]1O | inactive
7 | CCCCOC(=O)c1ccccc1 | inactive
8 | CCN(Cc1cccc(S(=O)(=O)O)c1)c1ccc(C(=C2C=CC(=[N+](CC)Cc3cccc(S(=O)(=O)O)c3)C=C2)c2ccccc2S(=O)(=O)[O-])cc1 | inactive
9 | C=CC(=O)OCC(C)OCC(C)OCC(C)OC(=O)C=C (stereo not given) | inactive
10 | FC(F)(F)c1ccc(Cl)c(Cl)c1 | inactive
11 | CC(=O)c1ccc([N+](=O)[O-])cc1 | inactive
12 | CO[Si](OC)(OC)c1ccccc1 | inactive
13 | CCCCCCCC/C=C\CCCCCCCC(=O)OC | inactive
14 | CCCCC/C=C\C/C=C\CCCCCCCC(=O)OC | inactive
15 | c1cc2c3c(c1)ccc1cccc(c13)C2 | inactive
16 | CC1=CC2C3CC(C=C3C)C2C1 (stereo not given) | inactive
17 | Cc1ccc2ncccc2c1 | inactive
18 | CCOc1ccc(NC(C)=O)cc1N | inactive
19 | O=Cc1c(Cl)cccc1Cl | inactive
20 | Cc1ccc(S(=O)(=O)N=C=O)cc1 | inactive

Row | Compound | outcome
21 | C/C=C/C/C=C\CCCCCCCCOC(C)=O | inactive
22 | C[C@]12CC[C@@H]3c4ccc(O)cc4CC[C@H]3[C@@H]1CC[C@H]2O | inactive
23 | Cc1cc(-c2ccc(N=Nc3cc(S(=O)(=O)O)c4ccccc4c3N)c(C)c2)ccc1N=Nc1cc(S(=O)(=O)O)c2ccccc2c1N | inactive
24 | Cc1ccccc1C(=O)O | inactive
25 | CC(C)Nc1ccccc1 | inactive
26 | Cc1cccc(Br)c1 | inactive
27 | CN(C)C(=O)Nc1ccccc1 | inactive
28 | CCOCC(=O)O | inactive
29 | CC(=O)c1nccs1 | inactive
30 | O=C(c1ccc(Cl)cc1)c1ccc(Cl)cc1 | inactive
31 | CC(=O)OC(C)C | inactive
32 | O=C(O)c1cccc(Cl)c1Cl | inactive
33 | CC/C=C1/OC(=O)c2ccccc21 | inactive
34 | COCCOCCOCCO | inactive
35 | Nc1cc([N+](=O)[O-])ccc1O | inactive
36 | NCCCCCCN | inactive
37 | CC(C)(C)C1CCC(O)CC1 (stereo not given) | inactive
38 | Cc1ccc2c(c1)C(=O)OC2=O | inactive
39 | O=C(Cl)c1cc(Cl)cc(Cl)c1 | inactive
40 | CC(C)C(=O)OC(=O)C(C)C | inactive
